# Out of some 1,300 compounds screened, about 1,200 (92%) were called active. So high a share suggests a set chosen from earlier hits. This is one part of the list. Entries with a potency or affinity are not part of this list. Inconclusive results are not listed. How the calls were made is not given here.
# Test: P. falciparum Dd2 growth inhibitors, dose response, SYBR Green, cherry-picked samples (AID 1159567)
# Details: Plasmodium falciparum Dd2 growth, SYBR Green fluorescence; series mostly up to 19.5 µM; activity change, negative = inhibition: at the top concentration
row,Structure (SMILES),"activity change, negative = inhibition"
1,O=C(O)C[C@@H]1C[C@@H]2c3cc(NS(=O)(=O)c4ccccc4)ccc3O[C@@H]2[C@H](CO)O1,-11.2% (inactive)
2,C[C@@H]1CN([C@@H](C)CO)C(=O)c2cc(NC(=O)C3CC3)ccc2O[C@H]1CN(C)CC1CCCCC1,-17.9% (inactive)
3,CCC(=O)N[C@H]1C=C[C@H](CC(=O)NCC2CCCCC2)O[C@@H]1CO,-5.23% (inactive)
4,C[C@H]1CN([C@@H](C)CO)C(=O)CCCn2nncc2CO[C@H]1CN(C)C(=O)Nc1ccc(N2CCCCC2)cc1,-18.3% (inactive)
5,C[C@H]1CN([C@@H](C)CO)C(=O)CCCn2cc(nn2)CO[C@@H]1CN(C)C(=O)Nc1ccc(N2CCCCC2)cc1,-18.6% (inactive)
6,COc1cccc(CNC(=O)[C@H]2[C@H](CO)[C@H]3Cn4c(cccc4=O)[C@@H]2N3C(=O)C2CCCC2)c1,-12.2% (inactive)
7,O=C(c1cccnc1)N1CC2(C1)[C@@H](c1ccccc1)[C@@H](CO)N2C(=O)CC1CC1,-16.6% [at 21 µM] (inactive)
8,COc1ccc(CNC(=O)C[C@H]2C=C[C@@H](NS(=O)(=O)c3cccc(OC)c3)[C@@H](CO)O2)cc1,-19.1% [at 21 µM] (inactive)
9,C[C@H](O)C#Cc1cnc2c(c1)C(=O)N([C@@H](C)CO)C[C@@H](C)[C@@H](CN(C)C(=O)Cc1ccncc1)O2,-11.8% (inactive)
10,O=C(Nc1ccc(F)cc1)N1C[C@H]2[C@@H](c3ccccc31)[C@@H](CO)N2Cc1cocn1,-26% (inactive)
11,O=C(Nc1ccccc1F)N1C[C@@H]2[C@H](c3ccccc31)[C@H](CO)N2C(=O)C1CCOCC1,-23.9% (inactive)
12,CN(C)CC#Cc1ccc([C@@H]2[C@H](CO)N3C(=O)CN(C(=O)Cc4cccnc4)C[C@@H]23)cc1,-3.25% (inactive)
13,COc1ccc(CN(C)C[C@@H]2OCc3cn(nn3)CCCC(=O)N([C@H](C)CO)C[C@H]2C)cc1,-7.11% (inactive)
14,C[C@@H]1CN([C@@H](C)CO)C(=O)c2c(c3ccccc3n2C)-c2ccccc2CO[C@H]1CN(C)Cc1ccc(Cl)c(Cl)c1,-15.5% [at 21 µM] (inactive)
15,O=C1CN(Cc2ccc(F)cc2)C[C@@H]2[C@@H](c3ccc(Br)cc3)[C@H](CO)N12,-20.1% [at 21 µM] (inactive)
16,Cc1noc(C)c1NC(=O)Nc1ccc2c(c1)C(=O)N([C@H](C)CO)C[C@@H](C)[C@@H](CN(C)S(C)(=O)=O)O2,-10.7% (inactive)
17,COc1ccc2c3c([nH]c2c1)[C@@H](CO)N(C(C)=O)CC31CN(C(=O)CN2CCOCC2)C1,-8.81% (inactive)
18,COCC(=O)N1CC2(C1)CN(C(=O)CN1CCOCC1)[C@@H](CO)c1c2c2ccc(OC)cc2n1C,-8.46% (inactive)
19,CCCNC(=O)Nc1ccc2c(c1)C(=O)N(C)C[C@H](OC)[C@@H](C)CN(C(=O)C1CCOCC1)[C@@H](C)CO2,-5.93% (inactive)
20,COCC(=O)Nc1ccc2c(c1)OC[C@@H](C)N(C(=O)NC(C)C)C[C@@H](C)[C@@H](OC)CN(C)C2=O,-13.3% (inactive)
21,COc1ccccc1S(=O)(=O)N(C)C[C@H]1OCc2cn(nn2)CCCC(=O)N([C@@H](C)CO)C[C@@H]1C,-3.07% (inactive)
22,CO[C@H]1CN(C)C(=O)c2ccc(NC(=O)CC(F)(F)F)cc2OC[C@@H](C)N(CC2CC2)C[C@H]1C,-17.4% [at 21 µM] (inactive)
23,COc1ccc2c3c(n(C)c2c1)[C@H](CO)N(Cc1cccnc1)CC31CN(C(=O)NC(C)C)C1,-10.2% (inactive)

row,Structure (SMILES),"activity change, negative = inhibition"
1,N#C[C@@H]1[C@H](c2ccccc2-c2ccccc2F)[C@H](CO)N1C(=O)C1CCOCC1,-20.2% (inactive)
2,N#C[C@H]1[C@@H](c2ccccc2-c2ccccc2F)[C@@H](CO)N1C(=O)C1CCOCC1,-3.56% (inactive)
3,N#C[C@@H]1[C@@H](c2ccccc2-c2ccccc2F)[C@H](CO)N1C(=O)C1CC1,-22.6% (inactive)
4,C[C@@H]1CN([C@H](C)CO)C(=O)c2cc(NC(=O)CCC(F)(F)F)ccc2O[C@H]1CN(C)C(=O)NC1CCCCC1,-20% (inactive)
5,C[C@H](CO)N1C[C@H](C)[C@@H](CN(C)C(=O)CCCN(C)C)OCc2cnnn2CCCC1=O,-3.7% [at 21 µM] (inactive)
6,O=C(C[C@@H]1C=C[C@@H](NC(=O)C2CCC2)[C@H](CO)O1)NC1CCC1,-9.66% (inactive)
7,CN1C(=O)c2cc(NC(=O)c3ccc4c(c3)OCO4)ccc2OC[C@@H]2O[C@@H](CC(=O)O)CC[C@@H]21,-0.896% (inactive)
8,CO[C@@H]1CN(C)C(=O)c2cc(NC(C)=O)ccc2OC[C@@H](C)N(C(=O)Cc2cccnc2)C[C@H]1C,22.8% (inactive)
9,COCC#Cc1ccc([C@H]2[C@H](CO)N3C(=O)CN(C(=O)CN4CCOCC4)C[C@@H]23)cc1,-30.4% (inactive)
10,CN(C)CC(=O)Nc1ccc2c(c1)[C@@H]1C[C@H](CC(=O)N3CCOCC3)O[C@@H](CO)[C@@H]1O2,-1.66% (inactive)
11,C[C@H]1CN([C@@H](C)CO)C(=O)Cc2cc(NC(=O)CCC(F)(F)F)ccc2O[C@H]1CN(C)S(C)(=O)=O,12.8% [at 21 µM] (inactive)
12,CN(C)C(=O)c1cccc(-c2ccccc2[C@@H]2[C@@H](C#N)N(C(=O)C3CC3)[C@H]2CO)c1,-19.9% (inactive)
13,COCC(=O)N1[C@H](C#N)[C@@H](c2ccccc2-c2ccccc2)[C@H]1CO,-11.9% (inactive)
14,COCC(=O)N1[C@@H](C#N)[C@H](c2ccccc2-c2ccccc2)[C@@H]1CO,-22.4% [at 21 µM] (inactive)
15,CO[C@H]1CN(C)C(=O)c2cc(NS(=O)(=O)c3ccccc3C)ccc2OC[C@H](C)N(C)C[C@H]1C,-44.6% (inactive)
16,CO[C@H]1CN(C)C(=O)c2ccc(NS(=O)(=O)CC(F)(F)F)cc2OC[C@H](C)N(C)C[C@@H]1C,1.24% [at 21 µM] (inactive)
17,O=C(C[C@H]1C=C[C@H](NC(=O)Cc2ccccn2)[C@H](CO)O1)NCCc1ccccc1,-6.06% (inactive)
18,CCC(=O)N1[C@H](CO)[C@H](c2ccccc2)[C@@H]1CN(CC)C(=O)c1cccc(F)c1,-8.04% (inactive)
19,CCCNC(=O)Nc1ccc2c(c1)C(=O)N(C)C[C@H](OC)[C@@H](C)CN(C(=O)C1CCOCC1)[C@H](C)CO2,23.2% (inactive)
20,CCCNC(=O)Nc1ccc2c(c1)C(=O)N(C)C[C@@H](OC)[C@H](C)CN(C(=O)C1CCOCC1)[C@@H](C)CO2,-4.92% (inactive)
21,COCC(=O)N1[C@H](C#N)[C@@H](c2ccccc2C2=CCCC2)[C@@H]1CO,-0.072% (inactive)
22,CO[C@H]1CN(C)C(=O)c2cc(NC(C)=O)ccc2OC[C@H](C)N(Cc2ccncc2)C[C@@H]1C,-6.15% (inactive)
23,CO[C@H]1CN(C)C(=O)c2cc(NC(C)=O)ccc2OC[C@H](C)N(Cc2ccncc2)C[C@H]1C,-11.2% (inactive)
